The values below come from ChEMBL document CHEMBL4513216, “Probing the Open Global Health Chemical Diversity Library for Multistage-Active Starting Points for Next-Generation Antimalarials” (ACS Infect Dis, 2020).

The whole screen tested about 65,000 compounds, of which about 2,100 (3.2%) showed an effect of 50% or more. The median lay at about -52%. Shown is part of a subset that was picked to be rich in strong results.

The assay relates to Plasmodium falciparum. Kind of assay: Screen against P. falciparum Asexual Blood Stage (ABS), at 5uM. It is filed as functional, Dd2. The note with it: tested at 5 uM.
For `COCCC(=O)N1CCC2(COCc3cnc(N(C)C)nc32)C1` (stereo not given), the INHIBITION is on record as -29%.
Then `CCN1CCC(CNCc2c[nH]nc2C(C)(C)C)C1` (stereo not given), with -143%; and `COc1c(CNC2CCc3ccccc32)c(C)nn1C` (stereo not given), with 33.9%.
For the compound `CS(=O)(=O)NC[C@H]1Cn2c(-c3ccc(F)cc3)cnc2CO1`, the INHIBITION was -34.5%.
Then `Cc1cc(C)n(CCN2CCC(N(C)Cc3noc(C4CC4)n3)C2)n1` (stereo not given), with -148%; and `CCOC(=O)N1CCc2ccccc2C12CCNCC2`, with 54.6%; and `COc1nccc(N2CC[C@@H](N3CCN(C)CC3)[C@H](O)C2)c1C#N`, with -50.4%.
With `CC(C)(CNC(=O)COc1cccc(F)c1)C(N)=O`, the INHIBITION was 60.6%.
In the case of `CC(C)[C@H]1CN(C2Cc3ccccc3C2)C[C@@H]1NS(C)(=O)=O`, the INHIBITION is 34.6%.
Then `CCSc1ncc(-c2cc(C3CCC3)nc(N)c2C#N)cn1`, with -28.9%; and `CC(C)N1CCc2[nH]nc(C(=O)N3CCOCC3)c2C1`, with 55.6%; and `O=C(NCc1ccncc1)Nc1cc(C(F)(F)F)c[nH]c1=O`, with -57.7%.
Then `C[C@]1(O)CN(CC(=O)N2CCCC2)CC[C@@H]1Oc1cccc(F)c1`, with 25%; and `COc1ccc(CN(Cc2ccsc2)CC2CCCO2)cn1` (stereo not given), with -101%; and `COc1ccc(Oc2nccc3occc23)cc1CN1CCCC1`, with 61.8%.
For `c1ccc(-c2noc(CCCN3CCCC3Cn3cccn3)n2)cc1` (stereo not given), the INHIBITION is listed as 31.8%.
Regarding `Cc1nc(COC[C@@]23CCC[C@@H]2CN(Cc2cnn(C)c2)C3)cs1`, the INHIBITION is listed as -28.9%.
Consider `Cc1cnn(CC2CCCN2C(=O)Cc2cccs2)c1` (stereo not given), for which the INHIBITION is -35.5%.
On to `COc1ccc(CNCC2CC2)cc1F`, for which the INHIBITION was -75.5%.
In the case of `Fc1cccc(-n2ccc(CN3CCCCC3Cn3cncn3)n2)c1` (stereo not given), the INHIBITION is -44.8%.
Then `CS(=O)(=O)NC[C@]12COC[C@H]1CN(C(=O)C1CC(F)(F)C1)C2`, with -80.1%; and `Cc1cccc(=O)n1CCC(=O)N1CC[C@](C)(O)[C@H](C)C1`, with -97.5%.
Then `CCOc1ccc(Cl)cc1CNCCCn1ccnc1`, with 52.8%; and `CCn1nc(C)c2c1cnn2CCNS(=O)(=O)c1cccs1`, with -54.4%; and `O=C(NCc1nncn1-c1ccccc1)C1CCCCC1`, with -107%.
As to `O=C(CCc1ccccc1)NCC1CCN(Cc2ccsc2)CC1`, the INHIBITION is given as 19.8%.
Then `CC(=O)N1CCC2(CCCN(C(=O)CCN3CCCCC3)C2)C1` (stereo not given), with -141%; and `Cc1csc(CCCNc2ccc(S(N)(=O)=O)cc2C#N)n1`, with -9.07%; and `CCOCC(=O)NCCn1ccc(-c2ccccn2)n1`, with -74.8%.
Then `N#CC1(C(=O)N2CCOC(c3ccc(Cl)cc3)C2)CCCC1` (stereo not given), with -11.4%; and `CN1CCCc2cc(-c3cncn3CC(=O)NC(C)(C)C)ccc21`, with -38.6%; and `CCn1c(CN2CCN(CC(N)=O)CC2)nc2c(F)cccc21`, with -147%.
Then `O=S(=O)(c1ccccc1F)N1CCCC(c2nccs2)C1` (stereo not given), with -129%.
`O=C(NCc1nn(-c2ccccc2)c2c1CCC2)C1CC1`: the INHIBITION is reported as -137%.
Then `Cc1ccc(CC(=O)NCC(O)c2cccc(C(F)(F)F)c2)cn1` (stereo not given), with -58.1%.
For `CC(C)NC(=O)N1CC[C@@H](N(C)C)[C@@H]1Cc1ccccc1`, the INHIBITION is on record as 16.7%.
Turning to `Cc1nc(C)n(CC2CCCN2Cc2nc(N)c3ccccc3n2)n1` (stereo not given), the INHIBITION came to -98.4%.
Then `CCn1cc(CNCC(c2ccc(C)s2)N2CCOCC2)cn1` (stereo not given), with 65.7%; and `O=C(c1cscn1)N1CCCC2(CCN2Cc2cccc(F)c2)C1` (stereo not given), with 26.8%.
Then `COc1ccc(-n2cccn2)cc1S(=O)(=O)N1C[C@H](C2CC2)[C@@H](N)C1`, with 58.9%.
Then `O=C(Nc1cccnc1)NC1CCN(c2ccccc2OC(F)F)C1` (stereo not given), with 16%; and `O=C(NC1CC1)[C@@H]1CCO[C@@H]2CCN(CC3CCC3)C[C@@H]21`, with -89.4%; and `Fc1ccc(CN2CCC3(CC2)CN(c2ccccn2)CCO3)cc1`, with 49%.
As to `Cc1ccc(CNC(=O)c2cc(Cn3ccnc3C(C)C)[nH]n2)o1`, the INHIBITION is -76.4%.
Then `CNC(=O)c1cccc(CNC(C)c2ccc(F)cc2N(C)C)c1` (stereo not given), with -107%; and `CC(C)CCN1C(=O)c2ccc(C(=O)NCCc3c[nH]cn3)cc2C1=O`, with -19.2%; and `O=C1N(CCO)CCCC12CCN(Cc1nnc(C3CC3)o1)C2` (stereo not given), with -77.7%.
`CC(C)N(C)C(=O)c1ccc(CNc2ccncc2Cl)cc1`: the INHIBITION is 24.6%.
For the compound `Cc1ccc(C(=O)N2CCC3(CC2)CC(N2CCOCC2)C3)cc1`, the INHIBITION is reported as -158%.
Then `COc1ccc(C)cc1CN(Cc1ncc(C)o1)C1CCN(C)C1` (stereo not given), with 38.7%; and `c1cnc(N2CCC(OCCN3CCCCC3)C2)nc1` (stereo not given), with -58%; and `COc1ccc(C(NCc2cccc(C#N)c2)C(C)C)cc1` (stereo not given), with -11.2%.
Then `CCn1ccnc1C1CCCN(c2nccc3ccccc23)C1` (stereo not given), with 30.8%; and `CS(=O)(=O)N1CC2(CCCN2Cc2ccc(Cl)cc2)Cc2ccccc21` (stereo not given), with -33%.
As to `Cc1nc(C)n(CC2CCCN2Cc2nc(-c3ccco3)no2)n1` (stereo not given), the INHIBITION came out at -131%.
On to `CC(NC(=O)NCCCn1cncn1)c1ccncc1` (stereo not given), for which the INHIBITION amounted to -85.1%.
With `NC(=O)c1ccn(COc2ccccc2Cl)n1`, the INHIBITION is listed as -63.1%.
Then `O=C(CCC(=O)N1CCCC1c1cccs1)N1CCc2sccc2C1` (stereo not given), with -117%.
Then `CN(C)C(CNS(=O)(=O)c1cc(F)ccc1F)c1cccn1C` (stereo not given), with 54.6%.
Then `Cc1ccoc1C(=O)N1CCCC(c2cc(C(F)(F)F)[nH]n2)C1` (stereo not given), with -127%; and `CN(C)C(=O)CCNC(=O)Nc1sc2ccccc2c1Cl`, with -22.3%.
`CN1[C@@H](C(=O)NCC2CC2)C[C@@H]2CN(Cc3ccoc3)C[C@@H]21`: the INHIBITION is 30.4%.
Regarding `CN(C)CCN1CCO[C@H]2CCN(C(=O)c3cccs3)CC[C@@H]21`, the INHIBITION is recorded as -47.1%.
On to `Cc1cccc(NC2CCN(C(=O)Nc3ccc(F)c(F)c3)CC2)n1`, for which the INHIBITION is on record as -20.3%.
On to `COc1ccc(C2=Nn3c(CN)nnc3-c3ccccc3C2)cc1`, for which the INHIBITION was found to be 64.8%.
Then `CCN(Cc1nc(COC)no1)C(=O)CCn1c(C)cc2ccccc21`, with 10%.
Then `CN(CCOCC(F)(F)F)CC1CCN(CCO)CC1`, with 19.4%; and `CCn1ncc(CN2C[C@@H]3CCCN3C[C@@H]2CCSC)c1C`, with -116%; and `COc1cc2c(cc1CNC(=O)C(C)n1ccnc1C(C)C)OCCO2` (stereo not given), with 11.4%.
Consider `CCSCCC(=O)NC1CCN(C(C)c2ccccc2)CC1` (stereo not given), for which the INHIBITION is recorded as -58.8%.
On to `CN(C)c1cc(CNC(=O)c2cc(Cl)ccn2)ccn1`, for which the INHIBITION is -158%.
Then `COCC1CCN(c2ccnc3ccsc23)C1` (stereo not given), with 45.4%.
Then `CC(C)NC(=O)CN1CCC(c2cccc(F)c2)C1` (stereo not given), with 54.9%.
Regarding `NC(=O)CC1CCN(C(=O)c2cccn2Cc2cccs2)CC1`, the INHIBITION is listed as -68.7%.
Then `NC(=O)C1(Cc2ccc(-c3ccccc3)cc2)CCCNC1` (stereo not given), with 61.1%; and `Cc1nc2c(c(NCC(O)C(F)(F)F)n1)CCNCC2` (stereo not given), with -121%; and `Cc1ccccc1-c1noc(CN2CCC(N3CCNC3=O)CC2)n1`, with -80.6%.
In the case of `COc1cc(CNCCc2cnn(C)c2)cc2c1OCCO2`, the INHIBITION was -7.17%.
As for `O=C(NC1CCN(c2ncccc2F)C1)c1cccc(-n2ccnc2)c1` (stereo not given), the INHIBITION was -41.7%.
Consider `COc1ccc(CN2CCCN(C(=O)C(C)n3ccnc3)CC2)cc1` (stereo not given), for which the INHIBITION was 63.1%.
For the compound `CCCC1CCCN(Cc2csc(-c3cnn(C)c3)n2)CC1` (stereo not given), the INHIBITION is on record as 54.1%.
`O=C1CO[C@@H]2CN(CC3CC3)C[C@H]2N1Cc1cccc(F)c1`: the INHIBITION is -55%.
With `CCc1[nH]c2c(CNc3cnccn3)cc(F)cc2c1C`, the INHIBITION is reported as -64.1%.
Then `Cc1nccc(N[C@H]2CN(CC(C)(C)N3CCOCC3)C[C@@H]2C2CC2)n1`, with 63.5%; and `CC(=O)N1CCCC1c1cccc(NCc2ccccc2F)n1` (stereo not given), with -133%.
Then `Fc1ccc(CN2CCC3(CCN(Cc4nccs4)CC3)C2)cc1`, with 57.9%; and `CC1CCCN(CCNC(=O)c2ccn(-c3ccccc3)n2)C1` (stereo not given), with 50.8%.
Consider `CC(C)(CO)NCc1nn(Cc2ccccc2)nc1-c1ccccc1`, for which the INHIBITION is 14.1%.
Then `CN1CCOC(CNC(=O)C2(c3ccccc3)CCC2)C1` (stereo not given), with -66.7%; and `CN(C)C1CCN(c2cc(-c3ccccc3)nc3ccnn23)C1` (stereo not given), with 51.3%; and `Cc1cnn(CCNCc2c(C)nn(Cc3ccccc3)c2C)c1`, with 34.2%.
Turning to `CC(C)Cn1nc(-c2ccc(C(=O)O)cc2)cc1-c1ccc(F)cc1`, the INHIBITION was -57.3%.
Then `CCc1nn(-c2cc(Oc3cc(C)ccc3C)ncn2)c(N)c1C#N`, with -64%; and `O=C1NC(c2ccccc2)=N[C@@]12CC[C@@H]1CN(Cc3ccncc3)C[C@@H]12`, with 15.3%.
Then `CCN1CCN(C(=O)CCc2c(C)noc2Cl)CC1`, with 1.06%.
Then `O=C(c1ccc(Cl)cc1)N1CCC(N2CCNC2=O)CC1`, with -169%; and `O=C1Nc2ccccc2CN(CC=Cc2ccccc2)C12CCNC2` (stereo not given), with 60.2%; and `CN1CCC(N(Cc2ccco2)S(=O)(=O)c2ccc(Cl)cc2)CC1`, with 56.8%.
Consider `Cc1nc(-n2nc(-c3cccs3)cc2N)[nH]c(=O)c1C`, for which the INHIBITION is -26.1%.
Then `CCC(=O)N1CCN(c2ncnc3c(C)nn(C)c23)CC1`, with -52.3%; and `CN1CCN(C[C@@H]2OC[C@H]3CN(CCc4ccccc4)CC[C@H]32)CC1`, with 66.1%.
Then `Nc1nnnn1NCc1ccccc1C(F)(F)F`, with -13.1%; and `OC(CNC1CCOCC1)c1cccc(OCc2ccccc2)c1` (stereo not given), with 53.2%.
Then `COc1nc2ccn(CCc3cnccn3)c(=O)c2cc1C#N`, with -11.9%; and `CC(C(=O)N1CCN(Cc2ccc(C#N)cc2)CC1)n1ccnc1` (stereo not given), with -162%.
